Rtt109 Vps75: C. albicans Rtt109 histone acetyltransferase inhibition; inhibition, % at 34.9 µM; Q5AAJ8; AID 540336; actives 0.16% (n = 330,000); purified Rtt109/Vps75, ThioGlo CoA-SH fluorescence, 4 h;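 active = inhibition of at least 50% in every replicate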
ABHD5 PLIN5 PPI: inhibitors of human ABHD5-perilipin-5 interaction | Q00G26+Q8WTS1 | inhibition, % at 4 µM | Split G. princeps luciferase complementation, luminescence, 4 h | AID 602281 | actives 0.78% (n = 360,000);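 active = inhibition above the mean inhibition across every tested compound plus 3 SD, cut at about 22% in these data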
rCAG binder: molecules binding r(CAG) RNA repeats; inhibition, % at 3 µM; r(CAG) RNA repeat, TO-PRO-1 dye displacement fluorescence; actives 1.3% (n = 370,000);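 active = inhibition above the plate cutoff, the mean of all test compounds on that plate plus 3 SD, cut at about 35% in these data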;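 also: higher means more dye released from RNA so lower well fluorescence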
LANA-H2B inh: blocks KSHV LANA binding to histone H2A/H2B | cell-free LANA-H2A/H2B peptide, fluorescence polarization | inhibition, % (no concentration beside the values) | actives 0.6% (n = 320,000); in the data active = inhibition mostly above about 10%, no sharp cut-off; inactive = mostly below about 6.7%
ALR H2O2 inh: blocks human ALR sulfhydryl oxidase activity; P55789; purified ALR, DTT oxidation, H2O2 HRP-luminol luminescence; inhibition, % (no concentration beside the values); actives 3.8% (n = 290,000);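 active = mean replicate inhibition above about 79%, with every replicate also reaching it, limit read from the data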
Target sequence (P55789 whole entry, looked up): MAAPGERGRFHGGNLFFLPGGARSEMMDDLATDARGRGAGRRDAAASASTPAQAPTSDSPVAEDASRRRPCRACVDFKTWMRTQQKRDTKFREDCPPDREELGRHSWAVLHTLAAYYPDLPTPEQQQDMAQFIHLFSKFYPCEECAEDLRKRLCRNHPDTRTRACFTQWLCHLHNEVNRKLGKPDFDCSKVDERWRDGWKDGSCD
PRMT1 inh: inhibitors of human PRMT1 | Q99873 | recombinant PRMT1, activity-based probe fluorescence polarization | inhibition, % at 2.79 µM | actives 1.3% (n = 370,000) | AID 652257;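 active = inhibition above about 21% made by adding two undisclosed values, limit read from the data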
Target sequence (Q99873 whole entry, looked up): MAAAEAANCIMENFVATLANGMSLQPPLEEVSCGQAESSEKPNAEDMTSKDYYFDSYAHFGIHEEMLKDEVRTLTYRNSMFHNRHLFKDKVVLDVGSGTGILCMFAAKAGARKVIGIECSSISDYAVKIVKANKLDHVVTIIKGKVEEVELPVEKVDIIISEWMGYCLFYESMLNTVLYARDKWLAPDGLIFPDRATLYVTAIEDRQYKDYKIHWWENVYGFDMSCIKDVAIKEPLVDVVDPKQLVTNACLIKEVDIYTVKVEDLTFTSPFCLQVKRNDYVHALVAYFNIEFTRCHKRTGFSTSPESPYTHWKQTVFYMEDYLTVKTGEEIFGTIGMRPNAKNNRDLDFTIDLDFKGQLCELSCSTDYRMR
rCAG binder conf: r(CAG) RNA repeat binding, confirmation; shares compounds with rCAG binder; TO-PRO-1 dye displacement fluorescence; inhibition, % at 3 µM; actives 70% (n = 4,300); AID 652065;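 active = inhibition above a per-plate cutoff, the mean inhibition of sample wells plus 3 SD, cut at about 35% in these data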;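 also: loss of TO-PRO-1 fluorescence as compound displaces dye from 1x1 AA loop RNA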
DNA CAG counter: counter-screen for rCAG RNA binders: DNA CAG dye complex inhibitors; shares compounds with rCAG binder; inhibition, % at 3 µM; d(CAG) DNA oligo TO-PRO-1 dye displacement, fluorescence; actives 94% (n = 4,300);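 active = inhibition above its plate's cutoff, the mean test-well inhibition plus 3 SD, cut at about 4.8% in these data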;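 also: hits displace the dye from DNA and so lower well fluorescence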
DNA CAG DR: counter-screen for rCAG binders: inhibitors of DNA CAG TO-PRO-1 complex; shares compounds with rCAG binder; DNA CAG/GTC duplex TO-PRO-1 dye displacement fluorescence; IC50, µM; actives 20% (n = 250); AID 686960; in the data active = IC50 below about 10 µM
A number is an active result; . = inactive; / = no result shown. This is a sample that favours compounds with a hit; in the whole collection about 5.9% have one here.

SMILES | Rtt109 Vps75 | ABHD5 PLIN5 PPI | rCAG binder | LANA-H2B inh | ALR H2O2 inh | PRMT1 inh | rCAG binder conf | DNA CAG counter | others
CCCc1cc(=O)n(-c2nc3ccccc3s2)[nH]1 | . | . | . | . | . | . | / | /
O=C(Nc1sc2c(c1C(=O)O)CCC2)c1cccc(Cl)c1 | . | . | 74 | . | . | . | 53 | 15
CCC(Sc1nc(-c2cccc(OC)c2)c(C#N)c(=O)[nH]1)C(=O)Nc1nnc(C(C)C)s1 (stereo not drawn) | . | . | 75.3 | . | . | . | 74.8 | 38.2
Cc1nc(Nc2nc(-c3ccccc3)cc(=O)[nH]2)nc2ccccc12 | . | . | 36.7 | . | . | . | . | 6.5
CC1(C(=O)NS(=O)(=O)c2ccc(Cl)s2)CCN1C(=O)Cc1ccc(-c2ccccc2)cc1 (stereo not drawn) | / | . | 73.9 | / | / | . | 75.1 | 37.6
O=C(O)/C(=C\c1ccc2ccccc2c1)c1cccc2ccccc12 | . | . | 58 | . | . | . | 52 | 17
Cc1c(Cc2ccccc2)c(=O)oc2cc(OCC(=O)N[C@@H](Cc3ccccc3)C(=O)O)ccc12 | . | . | 42 | . | . | . | 45 | 12
Clc1cccc(Cc2c(-c3ccccc3)nc3ccc(Cl)cn23)c1 | / | . | 36 | / | / | . | . | 5.5
Cc1ccc(C2c3c(n[nH]c3C)C(=O)N2c2ccccc2)cc1 (stereo not drawn) | / | / | . | / | / | . | / | /
CC1(C(=O)NS(=O)(=O)c2cccc(F)c2)CCN1C(=O)c1ccccc1CCc1ccccc1 (stereo not drawn) | / | . | 52 | / | / | . | 43 | 11
Cc1ccc([C@@H]2CC=C(C(=O)O)[C@H](c3ccc(Br)cc3)N2S(=O)(=O)c2ccccc2C)cc1 | . | . | 86 | / | / | . | 81 | 48
COC(=O)c1cc(OC)c(OC)cc1NC(=O)CCN1C(=O)C2CCCCC2C1=O (stereo not drawn) | / | . | . | / | / | . | / | /
CN1C2=N[C@H](c3ccccc3Br)CC(=O)N2/C(=C\c2ccccc2)[C@@H]1c1ccccc1 | / | / | / | / | / | . | / | /
c1ccc(CCNc2ncnc3nc[nH]c23)cc1 | . | . | . | . | . | . | / | /
Cc1nc(Nc2nc(CSc3nc4ccccc4[nH]3)cc(=O)[nH]2)nc2ccccc12 | . | . | 41.4 | . | . | . | . | 21.3
O=C(O)c1ccc(C=NN=Cc2ccco2)cc1 | . | . | . | / | / | . | / | /
COc1cccc(-c2cnc3c(NC(C)=O)cc(-c4cccc(C(=O)NCCO)c4)cn23)c1 | / | . | . | / | / | . | / | /
COc1ccc(Cn2ccc3ccc(-c4ccc5ccn(C(=O)C6CC6)c5c4)cc32)cc1 | / | / | . | / | / | . | / | /
CCCCCCCCN1C(=O)[C@@H](CC(=O)NCCCN2CCCC2=O)C[C@@]2(C(=O)OC)C1=C[C@H](COCc1ccccc1)O[C@@H]2C | / | / | . | / | / | . | / | /
Cc1cc(=O)[nH]c(SCC(=O)Nc2nc(-c3ccccc3)cs2)n1 | . | . | 36 | . | 99 | . | . | 9.5
Cc1ccc(C)c(/C=C(\C(=O)O)c2ccc(S(=O)(=O)N3CCCCC3)s2)c1 | . | . | 46.7 | . | . | . | 45.2 | 18.5
O=C1CC(c2ccc3ccccc3c2)N=C2N(Cc3ccc4c(c3)OCO4)C/C(=C/c3ccccc3)N12 (stereo not drawn) | / | / | / | / | / | . | / | /
Clc1ccc(C2NCCc3sccc32)cc1 (stereo not drawn) | . | . | . | . | . | . | / | /
NC(c1csc(NC(=O)Nc2ccc(OC(F)(F)F)cc2)n1)C1CCCCC1 (stereo not drawn) | / | . | 40 | / | / | . | . | .
Cc1ccc(-c2nc3c(Cl)cc(Cl)cc3c(=O)n2O)cc1 | . | . | 58 | . | . | . | . | .
SMILES | Rtt109 Vps75 | ABHD5 PLIN5 PPI | rCAG binder | LANA-H2B inh | ALR H2O2 inh | PRMT1 inh | rCAG binder conf | DNA CAG counter | others
Cc1cccc(S(=O)(=O)NC(=O)C2(C)CCN2C(=O)c2ccccc2CCc2ccccc2)c1 (stereo not drawn) | / | . | 39 | / | / | . | 45 | 11
O=C(c1cc(Br)c(Br)s1)N1CCN(C/C=C/c2ccccc2)CC1 | . | . | 36 | . | / | . | . | .
O=S(=O)(CS(=O)(=O)c1ccccc1Br)c1ccccc1Br | / | / | . | / | / | . | / | /
CCc1nc2ccc(C(=O)N3CCN(S(=O)(=O)CC)CC3)cn2c1N(CC)CCOC | / | . | . | / | / | . | / | /
C=CCN1C[C@@H](COCc2ccccc2)Oc2cccc(F)c2S1(=O)=O | / | / | . | / | / | . | / | /
CCN(CC)c1ccc(-n2cc3c(=O)n(C)c(=O)n(C)c3c2)cc1 | . | . | . | . | . | . | / | /
COC(=O)C1CN(Cc2ccc(F)cc2)CCS(=O)(=O)N1Cc1ccc(C(F)(F)F)cc1 (stereo not drawn) | / | / | . | / | / | . | / | /
COC(=O)[C@]12CCCCC=C1N(CCC1=CCCCC1)C(=O)[C@H](CC(=O)NCCCN1CCCC1=O)C2 | / | . | . | / | / | . | / | /
Nc1[nH]c(C(=O)c2ccccc2)c(-c2ccc(Cl)c(F)c2)c1C(=O)NCCc1c[nH]c2ccccc12 | / | . | . | / | / | . | / | /
Cc1cc(C)nc(NS(=O)(=O)c2ccc(NC(=O)c3cc(-c4ccccc4)nc4ccccc34)cc2)n1 | . | . | 49 | . | . | . | 62 | 25
[O-]/C(=C(\C(=S)NCc1ccccc1)[n+]1ccccc1)c1ccc(Cl)cc1 | . | . | . | . | . | . | / | /
O=C(c1cccc(F)c1)N(Cc1ccccn1)CC1CCCO1 (stereo not drawn) | / | / | . | / | / | . | / | /
CCCCCCC12C(=Cc3cc4c(cc31)OCCO4)c1cc(OC)c(OC)cc1C(CC(=O)O)N2C(=O)OC (stereo not drawn) | / | / | 43.4 | / | / | . | 35.2 | 7.0
Cc1ccsc1/C=N/NC(=O)CNC(=O)c1ccco1 | . | . | . | . | . | . | / | /
CC(CCN1CCC(C(O)(c2ccccc2)c2ccccc2)CC1)Oc1cc(F)cc(C#N)c1 (stereo not drawn) | / | / | . | / | / | . | / | /
CCN(CC)c1c2c(nc3ncnn13)CCCC2 | / | / | . | / | / | . | / | /
COc1cc(-c2cc(C(=O)Nc3cc(S(=O)(=O)N4CCOCC4)ccc3O)c3ccccc3n2)cc(OC)c1OC | . | . | 72 | . | . | . | 74 | 35
